These results are taken from publication PMC5540273 (PLoS ONE, 2017).

Some test systems named below: ERN1; FER; FES; FGFR1; FGFR2; FGFR3; FGFR4; FGR; FLT1; FLT3-autoinhibited; FLT3; FLT4; FRK; FYN; GAK.
Holding throughout (settings): concentration: 1 μM, replicates: in singlicate; n = 1
The test system of the next experiment is T1, ERK4.
T1 construct: gene MAPK4

The subject of another experiment is T2, ERK5.
T2 construct: gene MAPK7

A further experiment concerns T3, ERK8.
T3 construct: gene MAPK15

Another experiment has as its system T4, FAK.
T4 construct: gene PTK2

Another experiment deals with T5, GCN2(Kin.Dom.2,S808G).
T5 construct: gene EIF2AK4

The structures appear in SMILES notation.
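Further: KINOMEscan kinase panel screen.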

`COc1ccc(Nc2nccc(N3CCC(NC(=O)c4cccc(NC(C)=O)c4)C3)n2)cc1` (centres unmarked) [GSK1379732]: the “%Inh” value in the experiment with ERK4 was 7%; with ERK5, 0%; with ERK8, 5%; in the experiment on ERN1 it was 0%; with FAK, 0%; in the experiment on FER, 12%. Besides, the “%Inh” value was determined as 0% in the experiment with FES; 0% in the experiment with FGFR1; 37% in the experiment with FGFR2; 19% in the experiment on FGFR3; 3% in the experiment on FGFR4; 27% in the experiment on FGR. Moreover, the “%Inh” value is 23% in the experiment on FLT1; 0% in the experiment with FLT3-autoinhibited; 0% in the experiment on FLT3; 6% in the experiment on FLT4; 0% in the experiment with FRK; 0% in the experiment on FYN. In addition, the “%Inh” value stood at 16% in the experiment with GAK and 9% in the experiment on GCN2(Kin.Dom.2,S808G).

As to `CC(C)N1CCC(n2cnc(-c3ccc(F)cc3)c2-c2ccnc(N)n2)CC1` [SB-223132], the “%Inh” value in the experiment on ERK4 came out at 0%; with ERK5, 0%; with ERK8, 4%; in the experiment with ERN1 it was 0%; in the experiment with FAK, 16%; with FER, 8%. Besides, the “%Inh” value with FES is 0%; in the experiment with FGFR1, 22%; in the experiment with FGFR2, 10%; in the experiment with FGFR3 it was 21%; in the experiment with FGFR4, 0%; in the experiment with FGR, 16%. Besides, the “%Inh” value with FLT1 was 0%; with FLT3-autoinhibited, 0%; in the experiment on FLT3 it was 0%; in the experiment with FLT4, 0%; in the experiment with FRK, 1%; in the experiment with FYN, 0%. Moreover, the “%Inh” value is listed as 2% in the experiment with GAK and 0% with GCN2(Kin.Dom.2,S808G).

`Cc1cc(N2CCC(NS(=O)(=O)c3ccc(F)cc3)CC2)nc(Nc2cccc(C#N)c2)n1.O=C(O)C(F)(F)F` [GSK1653537]: the “%Inh” value with ERK4 was 0%; with ERK5, 0%; in the experiment on ERK8, 31%; with ERN1 it was 0%; in the experiment on FAK, 0%; in the experiment on FER, 18%. Moreover, the “%Inh” value in the experiment on FES turned out to be 26%; in the experiment on FGFR1, 6%; in the experiment with FGFR2, 0%; with FGFR3 it was 16%; with FGFR4 it was 0%; with FGR it was 26%. Also, the “%Inh” value in the experiment on FLT1 stood at 35%; in the experiment on FLT3-autoinhibited it was 0%; with FLT3, 4%; with FLT4 it was 0%; in the experiment on FRK it was 8%; in the experiment on FYN, 19%. Further, the “%Inh” value in the experiment on GAK was determined as 0%; in the experiment with GCN2(Kin.Dom.2,S808G), 6%.

Consider `C[C@H]1CC[C@@H](C(=O)Nc2ccccc2)CN1c1cc(-c2ccc3c(N)n[nH]c3c2)nc(N)n1` [GSK2283293], for which the “%Inh” value with ERK4 came out at 29%; in the experiment with ERK5, 0%; in the experiment on ERK8, 0%; in the experiment with ERN1, 0%; in the experiment on FAK, 0%; in the experiment with FER, 3%. Besides, the “%Inh” value with FES worked out at 9%; in the experiment on FGFR1, 0%; in the experiment with FGFR2 it was 5%; in the experiment on FGFR3 it was 0%; with FGFR4, 0%; in the experiment with FGR, 27%. Also, the “%Inh” value in the experiment with FLT1 stood at 13%; in the experiment on FLT3-autoinhibited, 0%; in the experiment with FLT3, 0%; with FLT4 it was 4%; with FRK, 5%; with FYN, 0%. The “%Inh” value with GAK and in the experiment on GCN2(Kin.Dom.2,S808G) was 0% each time.

For `CS(=O)(=O)CCNCc1nc(-c2ccc3ncnc(Nc4ccc(OCc5cccc(F)c5)c(Cl)c4)c3c2)cs1.Cl` [GW583340], the “%Inh” value in the experiment on ERK4 worked out at 45%; with ERK5 it was 5%; in the experiment with ERK8, 0%; with ERN1, 10%; in the experiment with FAK it was 0%; in the experiment with FER, 3%. Also, the “%Inh” value in the experiment with FES is listed as 0%; with FGFR1, 0%; in the experiment with FGFR2, 0%; in the experiment with FGFR3, 0%; in the experiment with FGFR4, 0%; in the experiment with FGR, 11%. In addition, the “%Inh” value stood at 10% in the experiment on FLT1; 0% with FLT3-autoinhibited; 0% in the experiment on FLT3; 0% with FLT4; 0% with FRK; 35% in the experiment with FYN. For the same molecule, the results for the “%Inh” value in the experiment on GAK and with GCN2(Kin.Dom.2,S808G) were 19% and 0%, respectively.

For the molecule `C[C@@H]1CCN(C(=O)CO)C[C@@H]1N(C)c1ncnc2[nH]ccc12`, the “%Inh” value in the experiment on ERK4 turned out to be 19%; in the experiment on ERK5 it was 0%; with ERK8, 9%; with ERN1, 0%; in the experiment with FAK, 0%; with FER it was 8%. In addition, the “%Inh” value with FES is 0%; in the experiment with FGFR1 it was 12%; with FGFR2, 7%; in the experiment with FGFR3 it was 0%; with FGFR4, 0%; with FGR, 0%. For the same molecule, the “%Inh” value in the experiment with FLT1 is listed as 0%; with FLT3-autoinhibited, 0%; with FLT3 it was 0%; in the experiment on FLT4, 0%; in the experiment on FRK, 3%; with FYN, 0%. Also, the “%Inh” value worked out at 0% in the experiment on GAK and 7% in the experiment with GCN2(Kin.Dom.2,S808G).

For `COc1cc2c(Nc3cccc(NC(=O)c4ccccc4)c3)ncnc2cc1OCCCN1CCOCC1` [GSK223810], the “%Inh” value with ERK4 is 0%; in the experiment on ERK5, 0%; with ERK8, 0%; in the experiment with ERN1 it was 23%; in the experiment on FAK, 0%; in the experiment with FER it was 0%. Further, the “%Inh” value in the experiment with FES is 0%; in the experiment with FGFR1, 18%; in the experiment with FGFR2, 11%; in the experiment with FGFR3, 22%; in the experiment with FGFR4, 3%; with FGR it was 0%. The “%Inh” value with FLT1 is 61%; in the experiment on FLT3-autoinhibited it was 0%; in the experiment with FLT3 it was 6%; in the experiment on FLT4, 28%; in the experiment with FRK it was 17%; with FYN it was 24%. Also, the “%Inh” value in the experiment on GAK stood at 16%; in the experiment on GCN2(Kin.Dom.2,S808G) it was 0%.

With `CSc1nn2c(=O)cc(N3CCOCC3)nc2n1Cc1cccc(Cl)c1Cl` [GSK2347225], the “%Inh” value is 21% with ERK4; 0% with ERK5; 0% in the experiment on ERK8; 9% in the experiment with ERN1; 0% in the experiment with FAK; 44% in the experiment with FER. Besides, the “%Inh” value worked out at 13% with FES; 6% in the experiment with FGFR1; 17% in the experiment with FGFR2; 17% in the experiment on FGFR3; 15% in the experiment on FGFR4; 30% in the experiment with FGR. For the same molecule, the “%Inh” value with FLT1 turned out to be 24%; in the experiment on FLT3-autoinhibited it was 0%; in the experiment on FLT3 it was 0%; with FLT4, 0%; with FRK, 11%; with FYN, 17%. The “%Inh” value was determined as 9% in the experiment with GAK and 1% with GCN2(Kin.Dom.2,S808G).

Regarding `O=C(NCCCN1CCCC1=O)c1cnc(NCc2cc(Cl)ccc2Cl)nc1NC1CCNCC1`, the “%Inh” value amounted to 0% in the experiment on ERK4; 0% in the experiment with ERK5; 17% with ERK8; 0% in the experiment with ERN1; 0% in the experiment on FAK; 0% in the experiment with FER. Besides, the “%Inh” value is 0% with FES; 11% in the experiment with FGFR1; 14% in the experiment on FGFR2; 0% with FGFR3; 0% in the experiment with FGFR4; 1% in the experiment on FGR. In addition, the “%Inh” value was 0% in the experiment with FLT1; 0% in the experiment on FLT3-autoinhibited; 0% in the experiment with FLT3; 7% in the experiment on FLT4; 0% in the experiment with FRK; 6% with FYN. Moreover, the “%Inh” value in the experiment with GAK and with GCN2(Kin.Dom.2,S808G) was 0% in each case.

In the case of `O=c1cc(N2CCOCC2)nc2n(Cc3cccc(Cl)c3)ccn12` [GSK2296823], the “%Inh” value is 7% in the experiment on ERK4; 0% with ERK5; 38% in the experiment with ERK8; 0% in the experiment on ERN1; 0% with FAK; 3% in the experiment on FER. In addition, the “%Inh” value with FES was found to be 0%; in the experiment on FGFR1, 0%; with FGFR2, 14%; with FGFR3, 24%; with FGFR4, 5%; in the experiment on FGR, 15%. Besides, the “%Inh” value in the experiment with FLT1 stood at 19%; with FLT3-autoinhibited, 14%; with FLT3 it was 0%; in the experiment with FLT4 it was 1%; with FRK it was 7%; in the experiment with FYN, 0%. Besides, the “%Inh” value with GAK was 2%; with GCN2(Kin.Dom.2,S808G), 0%.
